Experimental data: PubChem BioAssay AID1490 (National Center for Advancing Translational Sciences (NCATS), 2009)
Screen size: about 310,000 compounds; about 11,000 (3.5%) were called active. Not shown: some 4% with an inconclusive outcome. The call rests on the fitted dose curve; in most records, active means well fitted inhibition curve with a large enough effect; inconclusive means small, poorly fitted or top-dose-only effect, or another doubt; inactive means no such curve, though single readings can be large or run the other way. Many of the other results were omitted from the sample, so actives are more common in it than they were.

These molecules were tested against 4'-phosphopantetheinyl transferase ffp (Bacillus subtilis) (UniProt Q9F4F7) (assay: qHTS Assay for Inhibitors of Bacillus subtilis Sfp phosphopantetheinyl transferase (PPTase)). Details: Biochemical Sfp PPTase activity.
Method in brief: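 Step 1, compound plus 15 nM Sfp-PPTase, 15 min, room temperature. Step 2, add rhodamine-CoA (5 uM) and BHQ-2-YbbR (12.5 uM). Step 3, read 525/598 nm fluorescence at 0 and 30 min.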
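Further: the enzyme is Sfp with the accession as filed and its product quenches rhodamine fluorescence.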
Potency means the concentration at half of the fitted maximal effect.
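Wherever Largest response in the series, negative = inhibition is given: 0% = enzyme reaction without inhibitor and -100% = no enzyme wells.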

Largest response in the series, negative = inhibition, inactive:
Cc1cc(S(=O)(=O)NC2CCCC2)ccc1-n1cnnn1 16.3%, COc1ccc2[nH]c(=O)c(C3c4cc(OC)c(OC)cc4CCN3C(=O)c3ccco3)cc2c1 (stereo not drawn) -2.97%, NC(=O)c1c(NC(=O)c2ccccc2)sc2c1CCCC2 4.07%, Cc1cc(-c2ccc(S(=O)(=O)N3CCN(c4cccc(C(F)(F)F)c4)CC3)s2)on1 8.41%, Cc1sc2ncn(CC(=O)NCCCC(=O)N(C)Cc3ccccc3)c(=O)c2c1C 13.5%, CN1CCN(C(=O)c2ccccc2NC(=O)COc2ccccc2Cl)CC1 18.2%, CN1CCN(Cc2c(C(=O)N3CCc4ccccc4C3)nc3ccc(Cl)cn23)CC1 -5.24%, Cc1ccc(CCN2CC(C(=O)NCCc3ccccc3)CC2=O)cc1 (stereo not drawn) 20.9%, COc1cccc(NC(=O)c2nn(C34CC5CC(CC(C5)C3)C4)cc2[N+](=O)[O-])c1 11.6%, CCOc1cc(N2CCOCC2)c(OCC)cc1NC(=O)COc1cccc2cccnc12 1.6%, CC1CCN(C2=NC(=O)/C(=C/c3ccc(O)cc3)S2)CC1 14%, O=C(CN1CCN(c2ccc(F)cc2)CC1)Nc1ccccc1 -1.74%, Cc1cccc(NC(=O)NC(=S)NC(=O)c2ccccc2)c1 18.4%, CSc1cccc(NC(=O)CN2C(=O)COc3ccc(S(=O)(=O)N4CCOCC4)cc32)c1 10.2%, COc1ccc(S(=O)(=O)NCC(=O)NCc2cc(=O)n(C)c(=O)n2C)cc1F 14.7%, COC(=O)NNC1=CC(=O)CC(C)(C)C1 -3.96%, CCCCNC(=O)c1ccccc1NC(=O)C1=C(C)OCCS1 4.87%, O=S(=O)(c1ccc(-c2ccno2)s1)N1CCCCC1 11.8%, O=C(O)C1CCCN1C1=NS(=O)(=O)c2ccccc21 (stereo not drawn) 13.1%, COc1ccc(-c2cc(C(=O)N3CCN(c4ccc(F)cc4)CC3)no2)cc1 8.09%, CCCn1nc(NC(=O)C(C)C)c2cc3cc(OC)ccc3nc21 4.66%, COc1ccc(C(=O)Nc2ccccc2C(=O)N2CCN(c3ccccc3)CC2)cc1 5.69%, CC(C)NC(=O)C(=O)N/N=C/c1ccco1 13%, COc1ccc(CN2CCC(=O)c3ccccc3S2(=O)=O)cc1 -5.49%, COc1ccccc1NC(=O)CSc1nnc(-c2ccoc2C)n1CCc1ccccc1 -0.913%, COc1ccc(S(=O)(=O)N2CCN(C)CC2)c(C)c1 13.7%, COc1cc2c(cc1OC)CC(=O)N(CCCN(C)C[C@H]1Cc3cc(OC)c(OC)cc31)CC2 9.18%, CC1(C)Cc2ccccc2-c2[nH]c(=S)[nH]c(=O)c21 2.54%, COCCCNC(=O)C1CC(=O)N(CCc2ccccc2)C1 (stereo not drawn) 9.12%, COc1ccc(N(C(=O)c2cccnc2)S(=O)(=O)c2ccc3c(c2)n(C)c(=O)n3C)cc1 20.5%, O=C(c1cccc(C(=O)N2CCN(c3ccc(F)cc3)CC2)c1)N1CCN(c2ccc(F)cc2)CC1 -15.2%, O=C(Nc1ccc(N2CCOCC2)c(Cl)c1)c1ccc(S(=O)(=O)N2CCOCC2)cc1 10.6%, O=C(O)c1cc2c(cc1NC(=O)c1c(F)cccc1Cl)OCCCO2 14.9%, CC(C)(C)c1cc(C(=O)NCc2cccnc2)ccn1 -7%, COc1cccc(CNS(=O)(=O)c2ccc3c(c2)CC(C)N3C(=O)C2CCC2)c1 (stereo not drawn) 20.3%, Cc1ccc(NS(=O)(=O)c2ccc(-c3ccc(=O)[nH]n3)o2)c(C)c1 23.5%, Cc1ccc(-c2nc(C#N)c(NCCCn3ccnc3)o2)cc1 -4.22%, Cc1occc1C(=O)NC1CCCN(Cc2ccc(CC(C)C)cc2)C1 (stereo not drawn) 10%, CCOc1ccccc1/C=N/NC(=O)CNC(=O)COc1ccccc1 13.5%, COc1ccc(CCN2C(=O)C3CC=C(C)CC3C2=O)cc1OC (stereo not drawn) 7.59%, Cc1ccc(/C=N/NC(=O)c2cc3ccccc3cc2O)o1 13.6%, COc1ccc(C(=O)n2nc(C)c(Br)c2C)cc1OC 16.8%, CC(=O)Nc1cccc(C(=O)OCN2C(=O)c3ccccc3C2=O)c1 7.23%, CCN(CC)CCCCn1c(-c2ccccc2)nc2c(N3CCOCC3)nc(C)nc21 39.5%, CC(O)c1ccc(OCCN(C)c2ccccn2)cc1 (stereo not drawn) -0.377%, CC(C)c1nnc(NC(=O)CCC(=O)N2CCN(c3cccc(Cl)c3)CC2)s1 0.428%, O=C(Nc1cccc(F)c1)NC1CCCCCCC1 8.11%, CCc1nc(SCC(=O)NNC(=O)c2ccc(C)cc2)c2ccccc2n1 10%, O=C(CSc1ccc(-c2ccc(F)cc2)nn1)Nc1ccc2c(c1)OCCO2 -25.1%, CCOc1ccc(C(=O)COC(=O)c2ccc(-n3cnnn3)cc2)cc1 8.76%, NNC(=O)CNC(c1ccccc1)c1cc(Cl)ccc1NC(=O)c1ccccc1 (stereo not drawn) 5.82%, O=C(NCc1cc(F)cc(C(F)(F)F)c1)C1CCC(=O)N(C2CCCC2)C1 (stereo not drawn) 6.77%, O=C(NC(=S)Nc1ccccc1N1CCCCC1)c1ccc(F)cc1 5.51%, COc1ccc(/C=C(\C#N)c2c[nH]c3ccccc23)cc1 10.3%, C/C(=N\Nc1ncc(Cl)cc1Cl)c1ccc(S(=O)(=O)NCc2ccco2)cc1 -16.4%, Cc1ccc(Cn2c(C)nc3c(c2=O)c2nc4ccccc4nc2n3Cc2ccco2)cc1 18.1%, CC(=O)Nc1ccc(N2C(=O)CC(Sc3nccc(C)n3)C2=O)cc1 (stereo not drawn) 11.7%, Cn1c(SCc2c(F)cccc2Cl)nnc1-c1cnccn1 -5.8%, CCOc1ccc(S(=O)(=O)NCCSc2ccccc2)cc1 6.97%, CCCc1cc(C(=O)Nc2ccc(Cl)cn2)cs1 2.86%, C=CCn1cnc2scc(-c3ccccc3)c2c1=O 10.8%, CC[C@@]12C=C(/C=C/c3ccccc3)[C@](CC)(C1)[C@H](c1ccccc1)CC2=O -22.6%, Cc1ccccc1-c1nc(N(C)Cc2ccco2)c2ccccc2n1 -22.5%, NC(=O)CC(NC(=O)Cc1ccc(Br)cc1)c1ccc(NC2CC3CCC2C3)c([N+](=O)[O-])c1 (stereo not drawn) 15.4%, CCOc1ccc2[nH]c(=O)c(C(c3nnnn3CCOC)N3CCOCC3)cc2c1 (stereo not drawn) 17.1%, CCc1nc2ccc(C(=O)N3CCN(c4cccc(Cl)c4)CC3)cc2nc1CC -10.1%, O=C(NN1C(=O)C2C3C=CC(C4CC34)C2C1=O)c1ccc(Cl)cc1 (stereo not drawn) 27.6%, CC(=O)NC(CC(=O)Nc1nc(-c2ccccc2)c(C(C)=O)s1)c1ccccc1 (stereo not drawn) 2.16%, COC(=O)C1=C(C)N(C)C(=O)NC1c1ccc([N+](=O)[O-])o1 (stereo not drawn) 23.4%, O=c1cc(-c2ccc(O)cc2)oc2c(-c3cc(-c4cc(=O)c5c(O)cc(O)cc5o4)ccc3O)c(O)ccc12 -11.5%, Cc1cc(C)c(C#N)c(Nc2cccc(Br)c2)n1 6.8%, Cc1ccc(C)c(SCc2nc3sc(C(=O)O)c(C)c3c(=O)[nH]2)c1 -17.2%, NC(=O)C1CCCN(CC(=O)N2CCN(c3ccccc3)CC2)C1 (stereo not drawn) 19%, Cc1cc(C)c(S(=O)(=O)c2cc(F)ccc2C)c(=O)[nH]1 27.3%, Cc1nc2ccccc2n1CC(O)c1ccccc1 (stereo not drawn) 2.21%, Cc1ccc(-c2n[nH]c(=S)n2/N=C/c2cc3c(cc2[N+](=O)[O-])OCO3)cc1 -22.6%

Potency, active:
Cn1c(CC2Sc3ccccc3NC2=O)nnc1SCC(=O)c1ccc(Cl)cc1 (stereo not drawn) 44.7 µM, N#Cc1ccccc1-n1c(N)c(C(=O)N2CCCC2)sc1=S 25.1 µM, CCC(=O)NC(=S)Nc1ccc(NC(=O)c2ccco2)c(Cl)c1 39.8 µM, COc1cc(OC)c(C(=S)N2CCCC2)cc1OC 20 µM, CN(C)S(=O)(=O)c1cccc(-c2nn(-c3ccccc3)cc2/C=C2\SC(=S)N(CC(=O)O)C2=O)c1 56.2 µM, c1ccc(CSc2nnc(-c3ccco3)c(-c3ccco3)n2)cc1 35.5 µM, Cc1ccc(C)c(NC(CC(=O)c2ccccc2)C(=O)OCC(=O)c2cccs2)c1 (stereo not drawn) 39.8 µM, O=C(CC(n1cncn1)C(Cl)(Cl)Cl)c1ccc([N+](=O)[O-])cc1 (stereo not drawn) 44.7 µM, NS(=O)(=O)c1ccc(NC(=S)NNC(=O)c2cccs2)cc1 15.8 µM, CCOC(=O)C1Sc2[nH]c(=O)sc2C(c2ccc(Cl)cc2)C1C(=O)OCC (stereo not drawn) 22.4 µM, Cn1c(=O)[nH]c(=O)c2c1[nH]c(=S)n2Cc1ccccc1 44.7 µM, COc1ccc(C(=O)CSc2n[nH]c(N)n2)cc1 56.2 µM, CC(=O)N1CC[n+]2c(-c3ccc([N+](=O)[O-])cc3)csc21 5.62 µM, Cc1nnnn1/C(=C\c1ccccc1)C(=O)OCC(=O)N1CC2(C)CC1CC(C)(C)C2 (stereo not drawn) 50.1 µM, CCN(C(=O)CSc1ncn[nH]1)c1cccc2ccccc12 39.8 µM, COc1ccc(NC(=S)Nc2ccc(S(N)(=O)=O)cc2)c(C)c1 50.1 µM, COc1ccc2[nH]c(=S)cc(C)c2c1 39.8 µM
